For some assays here: Potency and affinity values are given separately.

The results in this text go back to ChEMBL document CHEMBL3988442, “University of Dundee, Small-Polar-MMV Screening Library” (2021).

What all share (set-up): scale not given: direction of the effect not stated beside the values
Assay [1] has as its target Protein translocase subunit SecA (Escherichia coli (strain K12)) (UniProt P10408). The experiment in a line: Assay to Identify E. coli SecA ATPase Inhibitors. The format is functional. The note with it: 30 µM.
Assay [2] concerns the target T1, Ubiquitin-activating enzyme e1, putative (Leishmania donovani (strain BPK282A1)) (UniProt E9BSI1).
T1 sequence (whole entry): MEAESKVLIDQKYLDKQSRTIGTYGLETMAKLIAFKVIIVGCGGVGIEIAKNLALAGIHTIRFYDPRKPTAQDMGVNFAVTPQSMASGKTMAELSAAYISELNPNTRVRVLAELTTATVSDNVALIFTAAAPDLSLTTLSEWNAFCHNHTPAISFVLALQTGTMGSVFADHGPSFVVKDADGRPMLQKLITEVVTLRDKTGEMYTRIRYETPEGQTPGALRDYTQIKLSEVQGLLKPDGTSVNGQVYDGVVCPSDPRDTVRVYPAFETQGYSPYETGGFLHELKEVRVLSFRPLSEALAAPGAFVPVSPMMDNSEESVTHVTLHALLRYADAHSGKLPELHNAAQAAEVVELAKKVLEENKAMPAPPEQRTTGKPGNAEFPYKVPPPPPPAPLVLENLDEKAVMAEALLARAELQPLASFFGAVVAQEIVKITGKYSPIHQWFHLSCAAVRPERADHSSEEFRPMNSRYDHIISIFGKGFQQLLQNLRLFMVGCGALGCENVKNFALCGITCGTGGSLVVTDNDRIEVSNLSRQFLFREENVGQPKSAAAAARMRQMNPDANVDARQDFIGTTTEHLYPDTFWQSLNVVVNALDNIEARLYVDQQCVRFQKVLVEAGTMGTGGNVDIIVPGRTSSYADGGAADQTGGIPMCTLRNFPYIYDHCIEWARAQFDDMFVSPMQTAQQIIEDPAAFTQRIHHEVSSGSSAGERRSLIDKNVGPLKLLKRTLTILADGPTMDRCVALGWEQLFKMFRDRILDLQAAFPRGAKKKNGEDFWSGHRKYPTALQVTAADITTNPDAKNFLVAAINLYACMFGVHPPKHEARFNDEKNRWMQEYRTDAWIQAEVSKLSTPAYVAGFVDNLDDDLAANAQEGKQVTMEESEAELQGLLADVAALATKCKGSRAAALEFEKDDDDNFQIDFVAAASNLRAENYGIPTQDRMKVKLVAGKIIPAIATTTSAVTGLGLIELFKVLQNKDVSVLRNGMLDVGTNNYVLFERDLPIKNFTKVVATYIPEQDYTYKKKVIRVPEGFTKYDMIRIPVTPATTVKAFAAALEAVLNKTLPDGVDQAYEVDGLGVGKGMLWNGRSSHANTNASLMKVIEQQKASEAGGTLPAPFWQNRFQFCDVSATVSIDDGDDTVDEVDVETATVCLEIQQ
Kind of assay: Leishmania donovani Ubiquitin Activating Enzyme (LdE1). Format: functional. The following applies: 30 µM.

Assay [3] deals with AMP-activated protein kinase, AMPK (Homo sapiens) (UniProt P54646+O43741+P54619+Q9UGJ0+Q9Y478+Q13131+Q9UGI9). Kind of assay: AMP-dependent Kinase enzyme assay. An in vitro enzyme assay that detects ADP turnover that is directly proportional to AMPK activity. This uses naive AMPK that is activated during the assay with MK-8722. The format is functional. The following applies: 30 µM.

The target of assay [4] is Sialic acid-binding Ig-like lectin 9 (Homo sapiens) (UniProt Q9Y336). Kind of assay: Hs-Siglec9 ALPHAscreen SOP 20170721. The note with it: 10 µM. (In general: Alpha assays give light when donor and acceptor beads are brought close together.)
The next assay deals with Trypanosoma cruzi. Kind of assay: Trypanosoma cruzi phosphomannomutase and mannose-1-phosphate guanylyltransferase assay. The following applies: 10 µM. The format is functional.
The target of assay [5] is T2, Arginase-2, mitochondrial (Homo sapiens) (UniProt P78540).
T2 sequence (whole entry): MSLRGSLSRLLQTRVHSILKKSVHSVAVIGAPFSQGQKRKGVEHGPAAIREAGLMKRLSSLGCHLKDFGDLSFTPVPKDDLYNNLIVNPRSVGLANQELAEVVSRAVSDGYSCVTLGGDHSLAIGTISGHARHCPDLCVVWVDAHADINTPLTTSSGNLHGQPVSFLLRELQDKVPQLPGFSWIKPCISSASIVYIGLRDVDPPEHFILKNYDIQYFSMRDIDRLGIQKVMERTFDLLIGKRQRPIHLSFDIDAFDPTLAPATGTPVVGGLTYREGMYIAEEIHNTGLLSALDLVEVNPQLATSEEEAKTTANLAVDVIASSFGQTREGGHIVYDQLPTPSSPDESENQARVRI
Kind of assay: in vitro enzyme assay to detect the production of urea directly proportional to the activity of Arginase II. Also: in the data most compounds retested in dose-response had high values. The note with it: 33.3 µM. The format is functional.

In assay [6] the target is T3, Proteasome subunit beta (Trypanosoma cruzi) (UniProt O96673).
T3 sequence (whole entry): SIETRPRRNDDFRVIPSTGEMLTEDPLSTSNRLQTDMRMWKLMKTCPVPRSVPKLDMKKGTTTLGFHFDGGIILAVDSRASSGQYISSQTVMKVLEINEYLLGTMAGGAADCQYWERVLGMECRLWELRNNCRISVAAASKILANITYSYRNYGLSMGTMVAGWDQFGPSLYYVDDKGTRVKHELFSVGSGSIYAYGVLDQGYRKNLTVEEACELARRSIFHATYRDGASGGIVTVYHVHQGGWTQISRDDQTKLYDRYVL
Kind of assay: Trypanosoma cruzi proteasome chymotrypsin-like activity (TcProtChymo) assay. Also: in the data most compounds retested in dose-response had high values. The format is functional. The note with it: 9.37 µM.

For another assay, the species on record is Homo sapiens. Kind of assay: To identify inhibition of the IFN signalling (Jak-Stat) pathway via expression of an eGFP reporter gene under the control of an IFN-stimulated response element (ISRE) containing MxA promoter. The following applies: 30 µM. Format: functional.
Assay [7] has as its target T4, Tyrosyl-tRNA synthetase, putative (Trypanosoma cruzi (strain CL Brener)) (UniProt Q4DSP6).
T4 sequence (whole entry): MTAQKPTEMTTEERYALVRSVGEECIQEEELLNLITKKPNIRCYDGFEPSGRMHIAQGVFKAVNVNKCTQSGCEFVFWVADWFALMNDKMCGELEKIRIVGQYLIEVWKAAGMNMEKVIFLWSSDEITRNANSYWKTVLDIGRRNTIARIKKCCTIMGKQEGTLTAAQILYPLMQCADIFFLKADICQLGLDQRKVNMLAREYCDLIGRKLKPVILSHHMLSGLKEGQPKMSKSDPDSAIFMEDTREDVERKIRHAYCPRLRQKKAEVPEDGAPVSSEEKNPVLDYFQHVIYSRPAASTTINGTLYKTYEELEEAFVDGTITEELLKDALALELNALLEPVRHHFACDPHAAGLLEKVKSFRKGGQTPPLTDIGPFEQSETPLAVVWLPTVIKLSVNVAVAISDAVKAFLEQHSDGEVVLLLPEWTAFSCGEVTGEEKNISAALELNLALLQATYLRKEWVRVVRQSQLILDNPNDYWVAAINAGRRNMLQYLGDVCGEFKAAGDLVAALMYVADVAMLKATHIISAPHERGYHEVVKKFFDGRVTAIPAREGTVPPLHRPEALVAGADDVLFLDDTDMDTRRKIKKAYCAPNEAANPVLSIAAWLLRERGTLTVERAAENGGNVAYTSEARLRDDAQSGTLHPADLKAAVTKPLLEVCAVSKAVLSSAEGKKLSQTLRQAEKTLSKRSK
The experiment in a line: Trypanosoma cruzi tyrosyl tRNA synthetase (TcYRS) _High Tyrosine SOP. Also: in the data most compounds retested in dose-response had high values. Format: functional. The following applies: 30 µM.

Assay [8] concerns the target T4, Tyrosyl-tRNA synthetase, putative (Trypanosoma cruzi (strain CL Brener)). The experiment in a line: Trypanosoma cruzi tyrosyl tRNA synthetase (TcYRS) SOP. The format is functional. The following applies: 30 µM.
For assay [9], the target named is Chromo domain-containing protein 1 (Saccharomyces cerevisiae (strain ATCC 204508 / S288c) (Baker's yeast)) (UniProt P32657). Kind of assay: ScCHD-1 Enzyme Inhibition Assay. Also: in the data most compounds retested in dose-response had high values. Format: functional. The following applies: 30 µM.
Chain of Chromo domain-containing protein 1 (Saccharomyces cerevisiae (strain ATCC 204508 / S288c) (Baker's yeast)) (P32657 whole entry, the tested form may be a part): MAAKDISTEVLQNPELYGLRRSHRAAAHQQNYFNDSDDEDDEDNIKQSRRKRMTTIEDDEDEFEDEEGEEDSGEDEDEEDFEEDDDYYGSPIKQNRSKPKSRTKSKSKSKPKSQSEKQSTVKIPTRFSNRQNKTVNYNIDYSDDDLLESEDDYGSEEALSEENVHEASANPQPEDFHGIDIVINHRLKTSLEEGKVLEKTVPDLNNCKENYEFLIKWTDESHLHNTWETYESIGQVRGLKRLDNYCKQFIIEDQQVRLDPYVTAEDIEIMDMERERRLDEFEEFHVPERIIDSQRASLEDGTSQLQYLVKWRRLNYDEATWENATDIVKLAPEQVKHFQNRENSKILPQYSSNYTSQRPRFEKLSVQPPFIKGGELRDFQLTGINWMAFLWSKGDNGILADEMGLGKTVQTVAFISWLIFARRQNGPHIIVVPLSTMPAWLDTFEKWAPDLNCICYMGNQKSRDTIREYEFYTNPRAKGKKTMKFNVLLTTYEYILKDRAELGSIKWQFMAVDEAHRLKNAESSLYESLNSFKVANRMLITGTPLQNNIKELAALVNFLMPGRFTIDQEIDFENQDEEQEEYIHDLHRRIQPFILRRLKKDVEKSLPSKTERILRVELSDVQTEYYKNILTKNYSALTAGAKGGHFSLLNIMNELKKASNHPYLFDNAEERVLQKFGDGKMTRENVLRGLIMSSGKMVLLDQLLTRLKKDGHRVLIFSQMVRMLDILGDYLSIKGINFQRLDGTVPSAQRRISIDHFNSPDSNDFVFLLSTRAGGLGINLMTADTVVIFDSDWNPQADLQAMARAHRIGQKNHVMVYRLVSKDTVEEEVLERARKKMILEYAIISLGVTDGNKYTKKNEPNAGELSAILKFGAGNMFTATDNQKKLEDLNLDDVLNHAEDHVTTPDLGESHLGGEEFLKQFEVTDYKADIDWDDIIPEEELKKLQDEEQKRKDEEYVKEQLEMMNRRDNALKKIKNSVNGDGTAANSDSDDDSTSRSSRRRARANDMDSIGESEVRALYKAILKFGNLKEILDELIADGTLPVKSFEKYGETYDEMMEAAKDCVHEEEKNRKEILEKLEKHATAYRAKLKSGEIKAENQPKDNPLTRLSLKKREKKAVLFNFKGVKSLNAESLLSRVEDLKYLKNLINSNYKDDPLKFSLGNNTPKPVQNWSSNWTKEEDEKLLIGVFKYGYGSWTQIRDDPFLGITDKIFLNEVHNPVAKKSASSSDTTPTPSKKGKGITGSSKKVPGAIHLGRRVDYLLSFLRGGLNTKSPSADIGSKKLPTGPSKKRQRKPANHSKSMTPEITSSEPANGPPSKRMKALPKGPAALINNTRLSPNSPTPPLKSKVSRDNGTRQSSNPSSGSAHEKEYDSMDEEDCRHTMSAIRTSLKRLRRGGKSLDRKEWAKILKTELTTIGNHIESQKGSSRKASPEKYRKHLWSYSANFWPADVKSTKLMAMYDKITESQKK

Chain of Sialic acid-binding Ig-like lectin 9 (Homo sapiens) (Q9Y336 whole entry): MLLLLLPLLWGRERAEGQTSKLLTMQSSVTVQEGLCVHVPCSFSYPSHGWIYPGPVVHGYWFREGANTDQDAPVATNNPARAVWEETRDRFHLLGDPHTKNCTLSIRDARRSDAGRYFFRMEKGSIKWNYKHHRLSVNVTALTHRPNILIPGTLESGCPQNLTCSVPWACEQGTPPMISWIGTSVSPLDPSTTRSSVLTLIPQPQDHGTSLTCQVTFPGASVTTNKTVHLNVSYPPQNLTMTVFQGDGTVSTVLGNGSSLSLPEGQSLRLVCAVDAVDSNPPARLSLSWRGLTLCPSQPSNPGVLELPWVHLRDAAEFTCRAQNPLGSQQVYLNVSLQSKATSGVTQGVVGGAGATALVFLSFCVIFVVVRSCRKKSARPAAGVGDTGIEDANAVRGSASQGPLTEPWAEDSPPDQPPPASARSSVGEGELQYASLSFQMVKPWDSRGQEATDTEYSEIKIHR
Chain of Protein translocase subunit SecA (Escherichia coli (strain K12)) (P10408 whole entry): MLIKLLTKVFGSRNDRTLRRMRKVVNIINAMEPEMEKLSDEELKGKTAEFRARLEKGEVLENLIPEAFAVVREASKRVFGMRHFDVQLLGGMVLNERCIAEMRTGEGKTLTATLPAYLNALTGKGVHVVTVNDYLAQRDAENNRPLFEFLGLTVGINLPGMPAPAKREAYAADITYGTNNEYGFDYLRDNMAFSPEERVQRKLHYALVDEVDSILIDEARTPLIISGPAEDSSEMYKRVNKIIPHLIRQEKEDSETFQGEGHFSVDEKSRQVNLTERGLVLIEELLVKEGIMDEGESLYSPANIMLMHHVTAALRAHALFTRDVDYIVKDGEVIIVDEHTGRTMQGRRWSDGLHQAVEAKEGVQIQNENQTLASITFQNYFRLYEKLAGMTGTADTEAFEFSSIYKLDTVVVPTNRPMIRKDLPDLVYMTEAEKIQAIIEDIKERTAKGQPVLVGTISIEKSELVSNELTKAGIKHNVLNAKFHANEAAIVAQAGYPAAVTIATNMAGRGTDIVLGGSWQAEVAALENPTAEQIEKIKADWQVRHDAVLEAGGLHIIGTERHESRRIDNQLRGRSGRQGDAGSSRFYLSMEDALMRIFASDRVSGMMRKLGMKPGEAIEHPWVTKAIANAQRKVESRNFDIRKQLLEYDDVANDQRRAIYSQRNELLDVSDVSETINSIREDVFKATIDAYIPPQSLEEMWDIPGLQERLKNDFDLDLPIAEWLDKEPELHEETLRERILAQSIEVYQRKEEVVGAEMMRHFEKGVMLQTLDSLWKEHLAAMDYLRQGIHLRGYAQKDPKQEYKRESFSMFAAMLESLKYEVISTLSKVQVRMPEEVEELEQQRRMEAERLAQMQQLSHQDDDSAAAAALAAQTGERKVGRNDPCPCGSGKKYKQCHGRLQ

Consider `Cn1ncc2c1CCCC2NCc1cnc(-c2ccccc2)nc1` (stereo not given), for which the Percent Effect in assay [1] is -8.3%; in assay [2], 13.5%; in [3] it was -13.8%; in assay [4] it was 24.2%; in the assay with Trypanosoma cruzi it was 4.62%; in [5] it was -7.21%. In addition, the Percent Effect in [6] is 1.44%; in the assay listed under Homo sapiens, 22.4%; in [7] it was 2.46%; in [8], 18.5%; in [9], -12.3%.
For `N#CC1(C(=O)Nc2ccc(OC(F)F)cc2)CCCC1`, the Percent Effect in assay [1] was -4.03%; in [2], 1.39%; in assay [3], 5.97%; in [4], -0.254%; with Trypanosoma cruzi, 0.68%; in [5], 2.21%. Also, the Percent Effect was 3.68% in assay [6]; -8.03% in the assay listed under Homo sapiens; 2.1% in [7]; 5.13% in assay [8]; -0.635% in [9].
As for `COCc1nc(C(=O)N2CCCC2c2ccccc2C)cs1` (stereo not given), the Percent Effect in [1] is -2.11%; in [2] it was 3.8%; in [3] it was 3.68%; in assay [4], 5.3%; in the assay on Trypanosoma cruzi, 0.513%; in [5] it was -4.09%. For the same molecule, the Percent Effect in assay [6] was 13.2%; in the assay listed under Homo sapiens, 16.4%; in assay [7], 9.38%; in assay [8], 22.8%; in assay [9], -22.3%.
Turning to `CC(C)Oc1cccc(C(O)CNC(=O)CCc2ccncc2)c1` (stereo not given), the Percent Effect is -3.24% in [1]; -5.48% in [2]; 2.43% in assay [3]; 13.4% in assay [4]; -3.97% in the assay on Trypanosoma cruzi; -7.58% in assay [5]. The Percent Effect in [6] is 3.85%; in the assay filed under Homo sapiens, 0.683%; in [7], 1.04%; in assay [8] it was 3.7%; in assay [9], 5.03%.
For `Cc1nc(C2CCCN(C(=O)c3ccc(N4CCCC4)nc3)C2)no1` (stereo not given), the Percent Effect in assay [1] is -3.94%; in assay [2] it was 3.8%; in assay [3], 7.78%; in assay [4] it was 4.58%; in the assay on Trypanosoma cruzi, 3.18%; in assay [5] it was -8.39%. Also, the Percent Effect in assay [6] is 1.37%; in the assay listed under Homo sapiens, 13.9%; in [7] it was 4.17%; in assay [8], 12.7%; in assay [9], -26.5%.
With `CCOC(CC)C(=O)NCCC(=O)N1CCN(c2ccccn2)CC1` (stereo not given), the Percent Effect was -3.95% in [1]; 2.63% in [2]; 4.4% in [3]; 4.32% in [4]; 3.99% in the assay with Trypanosoma cruzi; -8.28% in [5]. Further, the Percent Effect is 6.23% in assay [6]; -5.03% in the assay filed under Homo sapiens; 2.13% in assay [7]; 5.2% in [8]; 0.201% in [9].
Take `CCC(C)c1noc(C2CCN(C(=O)c3cccs3)CC2)n1` (stereo not given): the Percent Effect in assay [1] is -0.878%; in assay [2], 7.79%; in assay [3] it was 1.18%; in [4], 3.86%; with Trypanosoma cruzi, -2.65%; in assay [5], -2.76%. Also, the Percent Effect in [6] was 13.8%; in the assay filed under Homo sapiens, 23.9%; in [7], 4.3%; in assay [8], 11.1%; in assay [9], -1.15%.
For `O=C(c1cnn(-c2ccccc2F)c1)N1CCN(CCO)CC1`, the Percent Effect in assay [1] is -0.313%; in assay [2], 2.67%; in assay [3], -3.7%; in [4], 3.26%; with Trypanosoma cruzi it was 5.36%; in assay [5], 16.1%. Moreover, the Percent Effect in assay [6] is 0.698%; in the assay filed under Homo sapiens, -20%; in assay [7], -0.546%; in [8] it was 3.7%; in [9] it was -1.23%.
As for `CN(Cc1ncc(-c2ccccc2)o1)CC1CCCN1c1cccnn1` (stereo not given), the Percent Effect was -0.973% in assay [1]; -26% in assay [2]; 3.71% in assay [3]; 2.54% in assay [4]; 7.74% in the assay on Trypanosoma cruzi; -1.9% in assay [5]. The Percent Effect in assay [6] is 1.54%; in the assay listed under Homo sapiens it was -9.54%; in assay [7], 2.86%; in assay [8], 9.41%; in assay [9], -9.3%.
Regarding `CN1CCCC(c2cccc(Cc3ccccc3Cl)n2)C1` (stereo not given), the Percent Effect in assay [1] is -3.49%; in assay [2], -4.05%; in assay [3] it was 7.5%; in assay [4], 3.2%; with Trypanosoma cruzi, 1.38%; in assay [5], -3.48%. In addition, the Percent Effect in assay [6] is 1.72%; in the assay filed under Homo sapiens it was 5.26%; in [7], 2.15%; in assay [8], 1.3%; in assay [9], -7.93%.
